The campaign covered roughly 2,100 compounds. About 480 (23%) were called active. About 5% were inconclusive and are not listed.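 How the source made its calls: active means fitted curve reaches 40% activation at or below the top valid concentration, in every replicate test; inconclusive means replicate tests disagree on the call; inactive means the rest, including activity in the opposite direction.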 Not all results are given here. Entries with a potency or affinity are not part of this list.
experiment: activators raising PGC1a acetylation in cells, dose response, cell-based, cherry-picked samples, set 6 (AID 720513); conditions: U2OS PGC1a acetylation AlphaLISA, overnight, 0 = neutral, -100 = inhibitor control; series mostly up to 19.5 µM;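 further: cells made to overexpress flag tagged PGC1a plus GCN5 acetyltransferase by viral infection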

outcome, inactive:
CC(C)C#Cc1cnc2c(c1)C(=O)N([C@@H](C)CO)C[C@@H](C)[C@@H](CN(C)C(=O)CN1CCOCC1)O2
CCCN(CC)c1ncnc2[nH]ncc12
CCCOC1CCCN(C(=O)c2cc(Cl)c(Cl)cc2C(=O)O)C1 (stereo not given)
COc1ccc(-n2nc(C#N)c(Cl)cc2=O)cc1
Cc1ccc(N2C(=O)c3ccccc3NC2C(C)Cc2ccc3c(c2)OCO3)cc1 (stereo not given)
C[C@H](CO)N1C[C@H](C)[C@H](CN(C)Cc2ccc(Oc3ccccc3)cc2)Oc2c(NC(=O)Nc3ccc4c(c3)OCO4)cccc2C1=O
Cc1ccc(S(=O)(=O)N(C)C[C@@H]2OCCCC[C@H](C)Oc3ccc(NS(C)(=O)=O)cc3C(=O)N([C@@H](C)CO)C[C@@H]2C)cc1
Cc1nc2ccccc2n2c(O)c(CC(=O)O)cc12
Cc1ccc(S(=O)(=O)N(C)C[C@H]2OCCCC[C@H](C)Oc3ccc(N(C)C)cc3C(=O)N([C@H](C)CO)C[C@@H]2C)cc1
C(=C\c1ccccc1)/CN1CCN(C(c2ccnc3ccccc23)c2nnnn2C2CCCCC2)CC1 (stereo not given)
COc1cccc(CNC(=O)CCC2CCCN(Cc3ccc(OC(F)F)cc3)C2)c1 (stereo not given)
COc1ccc(C[C@@H]2OC3(C=CC(=O)C=C3)O[C@H]2Cc2ccc(OC)cc2)cc1
CC(=O)N(CCC(Cc1ccccc1)c1ccc2c(c1)OCO2)Cc1ccccc1F (stereo not given)
O=C(CN1CCOCC1)N[C@H]1CC[C@H](CCNC(=O)Nc2cc(F)ccc2F)O[C@H]1CO
Cn1c(C(C#N)C(=O)c2sc3ccccc3c2Cl)nc2ccccc21 (stereo not given)
CC1CCCN(C(=O)Cc2ccc(F)cc2)C1 (stereo not given)
CN1CCN(c2ccc([N+](=O)[O-])cc2C(=O)Nc2ccccc2)CC1
CC(c1ccccc1)C1CC(=O)N(c2ccc([N+](=O)[O-])cc2)C1=O (stereo not given)
Cc1cccc(N2CCN(CC3CCCCC3)CC2)c1C
Cc1ccc(N2CCN(CC(O)COC3CCCCC3)CC2)cc1 (stereo not given)
CCC(=O)N1CCN(c2ccc(Cl)cc2NC(=O)c2ccc([N+](=O)[O-])o2)CC1
CC(C)C(NC(=O)c1ccc(C(C)(C)C)cc1)C(=O)O (stereo not given)
C[C@@H]1CCCCO[C@H](CN(C)C(=O)NC2CCCCC2)[C@@H](C)CN([C@@H](C)CO)C(=O)c2cc(NC(=O)NC3CCCCC3)ccc2O1
N#Cc1c(-c2ccccc2)c(-c2ccccc2)nn(CC(=O)NNC(=O)Nc2ccc(Cl)cc2)c1=O
O=C(c1nc2nc(-c3ccccc3)cc(C(F)(F)F)n2n1)N1CCCCC1
CC[C@H](C)[C@H](NC(=O)c1ccc(Cl)cc1)C(=O)OCC(=O)c1ccc2c(c1)NC(=O)CO2
COc1cccc(CN2CCC(CO)(CC3CCCCO3)CC2)c1 (stereo not given)
OCC1(Cc2ccc(F)cc2F)CCCN(Cc2ccc(Cl)cc2)C1 (stereo not given)
N#Cc1cccc(-c2ccc(C3[C@@H]4CN(Cc5ccccc5F)C[C@H]3N4)cc2)c1 (stereo not given in full)
COc1cccc(C2c3[nH]c4ccccc4c3CCN2Cc2cnc(C)s2)c1OC (stereo not given)
CCc1nccn1S(=O)(=O)c1cc(C)c(OC)cc1C
COc1ccc(NC(=O)N[C@H]2CC[C@@H](CCn3cc(-c4ccccc4F)nn3)O[C@H]2CO)cc1
CCOCCCNC(=O)C1CCN(C(=O)Nc2ccc(C)cc2)CC1
Cc1cc(=O)[nH]c(SCC(=O)N2CCc3ccccc3C2)n1
CCOC(=O)c1ccc(NC(=O)CCS(=O)(=O)c2ccc(Br)s2)cc1
CCOC(=O)c1cnn(-c2ccccc2)c1-n1cccc1C(=O)C(=O)Nc1ccc(F)cc1
CN(C)S(=O)(=O)c1cc(NC(=O)CN2CCc3ccccc32)ccc1Cl
CC(C(=O)N1CCc2ccccc2C1)N(c1ccccc1)S(C)(=O)=O (stereo not given)
CC(C)Oc1ccc2nnnn2n1
CCCSCC(=O)Nc1ncc2c(n1)-c1ccccc1CC2
C[C@H]1CN([C@@H](C)CO)S(=O)(=O)c2ccc(C#CC3CCCCC3)cc2O[C@@H]1CN(C)Cc1cccnc1
O=C(c1ccco1)N1CCN(C(=O)N2c3ccccc3Sc3ccccc32)CC1
CCc1nc(SCC(=O)N2c3ccccc3Sc3ccccc32)c2ccccc2n1
O=c1[nH]c2ccccc2nc1/C=C/c1ccc(O)cc1
C[C@H]1CN([C@@H](C)CO)C(=O)c2cccc(NC(=O)Nc3ccc(F)cc3)c2O[C@@H]1CN(C)S(=O)(=O)c1cn(C)cn1
C[C@H](NS(=O)(=O)c1ccc2c(c1)OCCCO2)C(=O)N1CCN(Cc2ccccc2)CC1
COc1ccc2c(-c3ccccc3)cc(=O)[nH]c2c1
O=C(c1cc(-c2ccccc2)nc2ccccc12)N1N=C(C(F)F)CC1(O)C(F)F (stereo not given)
C=CCn1c(SCC(=O)Nc2ccc(C(=O)O)cc2)nnc1-c1cccnc1
COc1ccc(NC(=O)N[C@@H]2C=C[C@@H](CC(=O)NCc3ccccn3)O[C@@H]2CO)cc1
COc1ccc(C2(NC(C)=O)CCN(C(=O)CCC(=O)O)CC2)cc1
CN(c1ncnc(N)c1[N+](=O)[O-])C1CCS(=O)(=O)C1 (stereo not given)
CCN(C(=O)C1CC1)C1CCS(=O)(=O)C1 (stereo not given)
COCC(=O)Nc1ccc2c(c1)OC[C@@H](C)N(C(=O)c1ccccn1)C[C@@H](C)[C@@H](OC)CN(C)C2=O
CC1CCCCC1NC(=O)C1CCN(S(=O)(=O)N2CCOCC2)CC1 (stereo not given)
C[C@H](CO)N1C[C@H](C)[C@@H](CN(C)CC2CC2)Oc2cc(-c3cccnc3)ccc2S1(=O)=O
CCSc1nnc(NC(=O)CSC2=NCCS2)s1
COc1cccc(N2C(=O)CC(N3CCC(c4nc5ccccc5[nH]4)CC3)C2=O)c1 (stereo not given)
O=C(Cc1ccncc1)NCC[C@H]1CC[C@@H](NC(=O)C2CC2)[C@H](CO)O1
CCOC(=O)C1=C(CNCc2ccc(C)cc2)NC(=O)NC1c1cc(C)ccc1C (stereo not given)

Source: PubChem BioAssay AID720513 (Broad Institute, 2013)
